Source: PubChem BioAssay (NCI)
Compounds without any hit were thinned out: in the full panel of roughly 83,000, 20% have a hit.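 In brief: 96-well plates, 48 h treatment, single concentration, percent growth endpoint.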 Activity calls are given as the source filed them. The calls were made as follows: active = growth percent below 10; inactive = the rest.

Key:
Assay in all cases: NCI-60 one-dose screen, 48 h (100 = growth as untreated, 0 = no growth, -100 = all killed)
Conditions in all cases: 10 µM unless noted
[1] = tested on: DU-145 prostate
[2] = tested on: K-562 leukemia
[3] = tested on: MALME-3M melanoma
[4] = tested on: MDA-MB-231 breast
[5] = tested on: RXF 393 renal
[6] = tested on: SF-268 CNS
[7] = tested on: SF-295 CNS
[8] = tested on: SF-539 CNS
[9] = tested on: UACC-257 melanoma
[10] = tested on: M14 melanoma
[11] = tested on: HCT-15 colon
[12] = tested on: SNB-75 CNS
[13] = tested on: SNB-19 CNS
[14] = tested on: U251 CNS
[15] = tested on: PC-3 prostate
[16] = tested on: SK-MEL-5 melanoma
[17] = tested on: UACC-62 melanoma
[18] = tested on: LOX IMVI melanoma
[19] = tested on: SK-MEL-28 melanoma

Measured: growth

CN(C)CCC=C1c2ccccc2C(C)(C)c2ccccc21
inactive: [1] 35.9% | [2] 32.7% | [3] 78.9% | [4] 75% | [5] 66.4% | [6] 95.9% | [7] 67.2% | [8] 61.2% | [9] 24.2% | [10] 11.6% | [11] 83.9% | [12] 79.3% | [13] 86.1% | [14] 78.9% | [15] 55.5% | [16] 64.3% | [17] 71.2% | [18] 69.6% | [19] 54.5%

COc1cc2c(cc1-c1c(C)noc1C)ncc1nc(C3CCC(F)(F)CC3)n(C3CCC(OC(F)F)CC3)c12 (stereo not drawn)
inactive: [1] 73.3% | [2] 41.5% | [3] 48.2% | [4] 37.8% | [5] 75.5% | [6] 72.7% | [7] 68.1% | [8] 61.8% | [9] 38.8% | [10] 55.1% | [11] 36.1% | [12] 15.1% | [13] 67.2% | [14] 77.7% | [15] 41.8% | [16] 43.7% | [17] 32% | [18] 35.2% | [19] 66.6%

CC1O[C@@H](OC2[C@H](OC(=O)/C=C/c3ccc(O)c(O)c3)C(COC3O[C@H](C)C(O)C(O)[C@@H]3O)O[C@@H](OCCc3ccc(O)c(O)c3)[C@H]2O)[C@@H](O)C(O)[C@H]1O (stereo partly drawn)
inactive: [1] 106% | [2] 105% | [3] 88.1% | [4] 108% | [5] 125% | [6] 103% | [7] 103% | [8] 94.2% | [9] 80.8% | [10] 97.1% | [11] 100% | [12] 85.7% | [13] 107% | [14] 99.4% | [15] 99.9% | [17] 101% | [18] 102% | [19] 110%

O=c1c2cc(F)ccc2sc2c(Nc3cccnc3)nc3ccccc3c12
inactive: [1] 107% | [2] 86.4% | [3] 103% | [4] 72.2% | [5] 88.4% | [6] 89.5% | [7] 95.2% | [8] 82.1% | [9] 97.8% | [10] 104% | [11] 87.2% | [12] 71.9% | [13] 94.1% | [14] 70.2% | [15] 88.9% | [16] 88.9% | [17] 101% | [18] 89.4% | [19] 103%

C=C(C)[C@@H]1CC[C@]2(C(=O)NC3CCCCC3)CC[C@]3(C)[C@H](CC[C@@H]4[C@@]5(C)CCCNC(C)(C)[C@@H]5CC[C@]43C)[C@@H]12
inactive: [1] 59% | [4] 52.7% | [5] 56.6% | [6] 78.4% | [7] 96.9% | [8] 63.4% | [12] 93.9% | [13] 84.3% | [14] 14.9% | [15] 49.7% | [17] 11.7% | [19] 56.6%
active: [2] -8.4% | [3] -6.88% | [9] -9.57% | [10] -52.3% | [11] -26.8% | [16] 6.77% | [18] -91.8%

Cc1ccccc1NC(=O)N/C(N)=N/c1nc(-c2cccc([N+](=O)[O-])c2)cs1
inactive: [1] 69.3% | [3] 33% | [4] 50.4% | [5] 56.7% | [6] 64% | [7] 15.8% | [8] 41.1% | [9] 51.5% | [10] 19% | [11] 24.8% | [13] 44.1% | [14] 40.4% | [15] 58% | [16] 49.3% | [17] 34.1% | [19] 54.1%
active: [2] 9.08% | [12] -9.74% | [18] -10.5%

NC(N)=NN=C(c1ccccc1)c1ccccc1
active: [5] -28.4% | [10] -6.76% | [12] -7.05% | [16] 3.67%
inactive: [1] 22.8% | [2] 21.7% | [3] 48.8% | [4] 59.6% | [6] 46.1% | [7] 43% | [8] 19.3% | [9] 64.4% | [11] 30.9% | [13] 47% | [14] 32.1% | [15] 23.8% | [17] 54.8% | [18] 30.8%

COCCN(C(=O)c1ccc(F)cc1F)c1c(N)n(Cc2ccccc2)c(=O)[nH]c1=O
inactive: [1] 120% | [2] 96.6% | [3] 120% | [4] 106% | [5] 101% | [6] 111% | [7] 108% | [8] 108% | [9] 106% | [10] 112% | [11] 98.8% | [12] 105% | [13] 106% | [14] 100% | [15] 97.4% | [16] 108% | [17] 94.3% | [18] 99.3% | [19] 114%

Cc1cc(NCc2cc(Nc3ccnc4cc(Cl)ccc34)ccc2F)nc(N2CCSCC2)n1
inactive: [1] 23.6% | [6] 38.8% | [9] 17.6% | [13] 42.9% | [15] 26.6%
active: [2] -24.9% | [3] -30.7% | [4] -8.18% | [5] -5.98% | [7] -57.3% | [8] -72.2% | [10] -51.6% | [11] 1.94% | [12] -31.7% | [14] -71.4% | [16] -13.8% | [17] -54.4% | [18] -89.2% | [19] -64.3%

Nc1n[nH]c(-c2cc(Cl)ccc2O)c1-c1ccccc1
inactive: [1] 106% | [2] 67.9% | [3] 82.2% | [4] 78% | [5] 86.4% | [6] 92.3% | [7] 102% | [8] 94.6% | [9] 98.5% | [10] 93.8% | [11] 78.5% | [12] 86% | [13] 102% | [14] 89.2% | [15] 81% | [17] 66.6% | [18] 79.6% | [19] 122%

O=c1ssc(Cl)c1-c1ccccc1
inactive: [1] 113% | [2] 102% | [3] 100% | [4] 97% | [5] 86.7% | [6] 134% | [7] 102% | [8] 90.7% | [9] 91.3% | [10] 96.7% | [11] 101% | [12] 90.5% | [13] 111% | [14] 104% | [15] 79.5% | [16] 97.1% | [17] 95.4% | [18] 92.5% | [19] 100%

O=c1ccn2nc3ccccc3c2[nH]1
inactive: [1] 128% | [2] 98.5% | [3] 86.7% | [4] 91.3% | [5] 123% | [6] 110% | [7] 118% | [8] 95.9% | [9] 130% | [10] 98.6% | [11] 91.7% | [12] 85.2% | [13] 95.5% | [14] 96.4% | [15] 88% | [17] 92.5% | [18] 96.3% | [19] 182%

COC(=O)[C@]12CC[C@@H](C)[C@H](C)[C@@H]1C1=CC[C@@H]3[C@@]4(C)C(C=O)=C[C@@](C)(COS(C)(=O)=O)C4[C@H](O)C[C@@]3(C)[C@]1(C)CC2 (stereo partly drawn)
active: [1] -93.6% | [2] 1.48% | [3] -78.6% | [4] -74.9% | [5] -96.4% | [6] -74.4% | [7] -87.3% | [8] -89.6% | [9] -82.2% | [10] -59.9% | [11] -70.3% | [12] -92.1% | [13] -67.7% | [14] -96.2% | [15] -36% | [16] -91.6% | [17] -38.4% | [18] -97.3% | [19] -57.7%
